Results with a measured potency or affinity are listed apart. Results filed as inconclusive are left out. Active and inactive are the calls of the source.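 The calls were made as follows: active = samples whose fitted half-maximal inhibition concentration is no more than ten times the top valid dose tested; inconclusive = flat response between -70 and -30, or invalid curve fit; inactive = flat within 30 of zero, potency above limit, or signal rising.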
Each compound was assayed against Trypsin (Sus scrofa) (UniProt P00761) (assay: trypsin protease activity blockade – biochemical, quenched peptide fluorescence, cherry-pick, selectivity assay for Rce1 protease inhibitor project, dose response (AID 488789;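 also: more negative means stronger trypsin inhibition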)). Details: porcine trypsin, quenched peptide cleavage fluorescence; series mostly up to 10 µM.
Trypsin (Sus scrofa), sequence (P00761 whole entry, looked up): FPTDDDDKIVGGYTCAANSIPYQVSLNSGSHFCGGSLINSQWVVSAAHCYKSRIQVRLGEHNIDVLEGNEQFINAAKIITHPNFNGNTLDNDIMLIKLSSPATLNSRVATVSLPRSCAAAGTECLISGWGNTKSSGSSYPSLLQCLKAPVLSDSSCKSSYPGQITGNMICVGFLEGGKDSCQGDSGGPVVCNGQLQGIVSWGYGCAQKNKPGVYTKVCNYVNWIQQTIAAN

outcome, inactive:
CN1CCN(Cc2c(C(=O)N/N=C/c3cccc(Br)c3)nnn2-c2nonc2N)CC1
CC(C)c1cccc(OCC(=O)Nc2ccc(S(=O)(=O)Nc3ccccn3)cc2)c1
c1ccc(Nc2cccc(Nc3ccccc3)n2)cc1
CCn1c(C)nc2c(=O)oc3ccccc3c21
O=C(NCCc1c[nH]c2ccccc12)OCCSS(=O)(=O)O
COC(=O)c1sccc1NC(=O)CSc1nnnn1-c1ccccc1C
COc1ccc(-c2cn3ccccc3n2)cc1[N+](=O)[O-]
Cn1c(CCNS(=O)(=O)c2ccccc2)nnc1SCc1cccnc1
COc1ccccc1-n1c(-c2ccccc2)c[nH]c1=S
COc1ccccc1NC(=O)/C(=C\c1cccnc1)NC(=O)c1ccc(C)cc1
OC(CNCCC1C=Nc2ccccc21)Cn1c2ccc(Cl)cc2c2cc(Cl)ccc21 (configuration not stated)
CC(=O)Oc1ccc(C(=O)Nc2ccc(S(=O)(=O)NCC3CCCO3)cc2)cc1 (configuration not stated)
Clc1ccc(CN2CCc3c([nH]c4ccccc34)C2)cc1Cl
CC(=O)c1c(O)cc(O)c(C(C)=O)c1O
O=C(c1cn(-c2ccccc2)nc1-c1cccs1)N1CCN(c2ccccn2)CC1
COc1ccc(C2Nc3ccccc3C(=O)N2Cc2ccccc2)cc1COc1ccccn1 (configuration not stated)
Cc1cc(C)cc(N2CC(O)=C(c3nc4ccccc4c(=O)[nH]3)C2=N)c1
COc1cc(-c2nc3ccccn3c2/N=C/c2ccccc2)ccc1O
CCCCCCCCCC[N+](C)(C)CC/C=C1/c2ccccc2Sc2ccc(Cl)cc21
OC1CCN(C(c2ccc3ncccc3c2)c2nnnn2C2CCCCC2)CC1 (configuration not stated)
Cc1ccc(C(=O)c2c3ccccc3[n+]([O-])n2CCO)cc1
COCCN1C(=O)/C(=C/c2ccc(Oc3ccc([N+](=O)[O-])cn3)c(OC)c2)SC1=Nc1ccccc1

Reference: PubChem BioAssay AID488789 (Broad Institute, 2010)
